{"source": "PubChem BioAssay AID1159580", "about": "(chemical genetic matrix, 2015)", "assay": "chemical genetic growth profiling, strain panel (AID 1159580);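 also: tested at 20 µM; growth read once vehicle control cultures reached saturation at 30 °C; 1 = growth at the plate median or of vehicle wells; lower values mean less growth of the strain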", "details": "S. cerevisiae deletion strains, growth OD", "note": "Values joined by “and” are separate entries in the source; they are usually repeats but may differ in a detail not shown here. Equal entries are not always repeated. About 2,000 (36%) of roughly 5,500 compounds were called active. Inconclusive results (about 18%) are left out. Some of the results follow. Unmarked numbers belong to inactive results. Rule as the data show it: active = normalized growth mostly below about 0.91 (no sharp cut-off); inconclusive = no clear call, values can overlap the other calls; inactive = mostly above about 0.92.", "data": [{"smiles": "CN(C)CCc1c[nH]c2ccc(CS(=O)(=O)N3CCCC3)cc12", "values": [{"measurement": "normalized growth", "setting": "locus YAL013W, strain DEP1, hits give low values", "result": 0.991}, {"measurement": "normalized growth", "setting": "locus YAL021C, strain ccr4, hits give low values", "result": 0.991}, {"measurement": "normalized growth", "setting": "locus YAL026C, strain drs2, hits give low values", "result": 0.976}, {"measurement": "normalized growth", "setting": "locus YAL030W, strain snc1, hits give low values", "result": 1.01}, {"measurement": "normalized growth", "setting": "locus YBL061C, strain skt5, hits give low values", "result": 1.01}, {"measurement": "normalized growth", "setting": "locus YBR009C, strain hhf1, hits give low values", "result": 0.925}, {"measurement": "normalized growth", "setting": "locus YBR021W, strain FUR4, hits give low values", "result": 1}, {"measurement": "normalized growth", "setting": "locus YBR023C, strain chs3, hits give low values", "result": 0.997}, {"measurement": "normalized growth", "setting": "locus YBR171W, strain sec66, hits give low values", "result": 1}, {"measurement": "normalized growth", "setting": "locus YBR229C, strain ROT2, hits give low values", "result": 0.995}, {"measurement": "normalized growth", "setting": "locus YBR231C, strain swc5, hits give low values", "result": 0.993}, {"measurement": "normalized growth", "setting": "locus YBR279W, strain paf1, hits give low values", "result": 0.986}, {"measurement": "normalized growth", "setting": "locus YCL011C, strain gbp2, hits give low values", "result": 0.982}, {"measurement": "normalized growth", "setting": "locus YCL016C, strain dcc1, hits give low values", "result": 1.02}, {"measurement": "normalized growth", "setting": "locus YCL029C, strain bik1, hits give low values", "result": 0.981}, {"measurement": "normalized growth", "setting": "locus YCL069W, strain vba3, hits give low values", "result": 0.977}, {"measurement": "normalized growth", "setting": "locus YCR088W, strain abp1, hits give low values", "result": 0.986}, {"measurement": "normalized growth", "setting": "locus YDL005C, strain med2, hits give low values", "result": 1.01}, {"measurement": "normalized growth", "setting": "locus YDL035C, strain GPR1, hits give low values", "result": 1.01}, {"measurement": "normalized growth", "setting": "locus YDL040C, strain nat1, hits give low values", "result": 0.99}, {"measurement": "normalized growth", "setting": "locus YDL074C, strain BRE1, hits give low values", "result": 1.05}, {"measurement": "normalized growth", "setting": "locus YDL101C, strain DUN1, hits give low values", "result": 0.987}, {"measurement": "normalized growth", "setting": "locus YDL134C, strain PPH21, hits give low values", "result": 0.99}, {"measurement": "normalized growth", "setting": "locus YDL185W, strain tfp1, hits give low values", "result": 0.979}, {"measurement": "normalized growth", "setting": "locus YDL192W, strain arf1, hits give low values", "result": 0.991}, {"measurement": "normalized growth", "setting": "locus YDR001C, strain nth1, hits give low values", "result": 0.98}, {"measurement": "normalized growth", "setting": "locus YDR069C, strain doa4, hits give low values", "result": 0.992}, {"measurement": "normalized growth", "setting": "locus YDR101C, strain arx1, hits give low values", "result": 0.986}, {"measurement": "normalized growth", "setting": "locus YDR137W, strain rgp1, hits give low values", "result": 0.986}, {"measurement": "normalized growth", "setting": "locus YDR150W, strain NUM1, hits give low values", "result": 0.999}, {"measurement": "normalized growth", "setting": "locus YDR159W, strain sac3, hits give low values", "result": "0.831 (active)"}, {"measurement": "normalized growth", "setting": "locus YDR162C, strain NBP2, hits give low values", "result": 1.01}, {"measurement": "normalized growth", "setting": "locus YDR195W, strain ref2", "result": 0.937}, {"measurement": "normalized growth", "setting": "locus YDR297W, strain sur2, hits give low values", "result": 0.996}, {"measurement": "normalized growth", "setting": "locus YDR318W, strain mcm21, hits give low values", "result": 0.996}, {"measurement": "normalized growth", "setting": "locus YDR334W, strain swr1, hits give low values", "result": 0.949}, {"measurement": "normalized growth", "setting": "locus YDR335W, strain msn5, hits give low values", "result": 0.982}, {"measurement": "normalized growth", "setting": "locus YDR388W, hits give low values", "result": 0.988}, {"measurement": "normalized growth", "setting": "locus YDR392W, strain spt3, hits give low values", "result": 0.972}, {"measurement": "normalized growth", "setting": "locus YDR502C, strain sam2, hits give low values", "result": 0.989}, {"measurement": "normalized growth", "setting": "locus YEL003W, strain gim4, hits give low values", "result": 0.977}, {"measurement": "normalized growth", "setting": "locus YEL037C, strain rad23, hits give low values", "result": 0.976}, {"measurement": "normalized growth", "setting": "locus YEL061C, strain CIN8 (second series), hits give low values", "result": 0.958}, {"measurement": "normalized growth", "setting": "locus YEL061C, strain CIN8, hits give low values", "result": 1}, {"measurement": "normalized growth", "setting": "locus YER015W, strain faa2, hits give low values", "result": 0.993}, {"measurement": "normalized growth", "setting": "locus YER016W, strain bim1, hits give low values", "result": 1.05}, {"measurement": "normalized growth", "setting": "locus YER110C, hits give low values", "result": 0.99}, {"measurement": "normalized growth", "setting": "locus YER111C, strain swi4, hits give low values", "result": 0.998}, {"measurement": "normalized growth", "setting": "locus YER155C, strain BEM2 (second series), hits give low values", "result": 1.02}, {"measurement": "normalized growth", "setting": "locus YER155C, strain BEM2, hits give low values", "result": 1.02}, {"measurement": "normalized growth", "setting": "locus YER167W, strain BCK2, hits give low values", "result": 0.992}, {"measurement": "normalized growth", "setting": "locus YFR010W, strain ubp6, hits give low values", "result": 0.947}, {"measurement": "normalized growth", "setting": "locus YGL078C, strain dbp3, hits give low values", "result": 0.985}, {"measurement": "normalized growth", "setting": "locus YGL086W, strain mad1, hits give low values", "result": 0.988}, {"measurement": "normalized growth", "setting": "locus YGL167C, strain pmr1, hits give low values", "result": 0.983}, {"measurement": "normalized growth", "setting": "locus YGL173C, strain kem1, hits give low values", "result": 0.958}, {"measurement": "normalized growth", "setting": "locus YGL227W, strain vid30, hits give low values", "result": 0.966}, {"measurement": "normalized growth", "setting": "locus YGL240W, strain doc1, hits give low values", "result": 0.926}, {"measurement": "normalized growth", "setting": "locus YGL248W, strain PDE1, hits give low values", "result": 0.993}, {"measurement": "normalized growth", "setting": "locus YGL253W, strain hxk2, hits give low values", "result": 1}, {"measurement": "normalized growth", "setting": "locus YGR078C, strain PAC10, hits give low values", "result": 1.01}, {"measurement": "normalized growth", "setting": "locus YGR135W, strain pre9, hits give low values", "result": 0.999}, {"measurement": "normalized growth", "setting": "locus YGR229C, strain SMI1, hits give low values", "result": 1.01}, {"measurement": "normalized growth", "setting": "locus YGR252W, strain gcn5, hits give low values", "result": 1.03}, {"measurement": "normalized growth", "setting": "locus YHR013C, strain ard1, hits give low values", "result": 1.02}, {"measurement": "normalized growth", "setting": "locus YHR027C, strain rpn1, hits give low values", "result": 0.984}, {"measurement": "normalized growth", "setting": "locus YHR030C, strain SLT2, hits give low values", "result": "0.995 and 0.96"}, {"measurement": "normalized growth", "setting": "locus YHR079C, strain IRE1 (second series), hits give low values", "result": 0.981}, {"measurement": "normalized growth", "setting": "locus YHR079C, strain IRE1, hits give low values", "result": 0.984}, {"measurement": "normalized growth", "setting": "locus YHR094C, strain hxt1, hits give low values", "result": 0.987}, {"measurement": "normalized growth", "setting": "locus YHR129C, strain ARP1, hits give low values", "result": 0.981}, {"measurement": "normalized growth", "setting": "locus YHR142W, strain chs7, hits give low values", "result": 0.976}, {"measurement": "normalized growth", "setting": "locus YHR200W, strain rpn10, hits give low values", "result": 0.991}, {"measurement": "normalized growth", "setting": "locus YIL066C, strain RNR3, hits give low values", "result": 0.998}, {"measurement": "normalized growth", "setting": "locus YIL073C, strain SPO22, hits give low values", "result": 0.999}, {"measurement": "normalized growth", "setting": "locus YIL125W, strain kgd1, hits give low values", "result": 0.994}, {"measurement": "normalized growth", "setting": "locus YIR030C, strain dcg1, hits give low values", "result": 0.983}, {"measurement": "normalized growth", "setting": "locus YJL092W, strain hpr5, hits give low values", "result": 0.99}, {"measurement": "normalized growth", "setting": "locus YJL095W, strain BCK1 (second series), hits give low values", "result": 0.991}, {"measurement": "normalized growth", "setting": "locus YJL095W, strain BCK1, hits give low values", "result": "0.984 and 0.977"}, {"measurement": "normalized growth", "setting": "locus YJL115W, strain asf1, hits give low values", "result": 0.987}, {"measurement": "normalized growth", "setting": "locus YJL129C, strain trk1, hits give low values", "result": 0.994}, {"measurement": "normalized growth", "setting": "locus YJL134W, strain LCB3, hits give low values", "result": 0.991}, {"measurement": "normalized growth", "setting": "locus YJL154C, strain vps35, hits give low values", "result": 0.978}, {"measurement": "normalized growth", "setting": "locus YJL164C, strain tpk1, hits give low values", "result": 0.99}, {"measurement": "normalized growth", "setting": "locus YJL166W, strain qcr8, hits give low values", "result": 0.986}, {"measurement": "normalized growth", "setting": "locus YJL168C, strain set2, hits give low values", "result": 0.987}, {"measurement": "normalized growth", "setting": "locus YJL187C, strain SWE1 (second series), hits give low values", "result": 0.986}, {"measurement": "normalized growth", "setting": "locus YJL187C, strain SWE1, hits give low values", "result": 1.01}, {"measurement": "normalized growth", "setting": "locus YJR043C, strain POL32, hits give low values", "result": 0.994}, {"measurement": "normalized growth", "setting": "locus YJR066W, strain TOR1, hits give low values", "result": 0.925}]}]}
